Several values for one entry are separate records, joined by “and”; a condition that tells them apart may be missing. Equal entries are not always repeated.
Key:
[1] = target: T1, Aurora kinase A (Homo sapiens) (UniProt O14965); settings: at 1 µM;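 also: values are mean percent inhibition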
T1 sequence (whole entry): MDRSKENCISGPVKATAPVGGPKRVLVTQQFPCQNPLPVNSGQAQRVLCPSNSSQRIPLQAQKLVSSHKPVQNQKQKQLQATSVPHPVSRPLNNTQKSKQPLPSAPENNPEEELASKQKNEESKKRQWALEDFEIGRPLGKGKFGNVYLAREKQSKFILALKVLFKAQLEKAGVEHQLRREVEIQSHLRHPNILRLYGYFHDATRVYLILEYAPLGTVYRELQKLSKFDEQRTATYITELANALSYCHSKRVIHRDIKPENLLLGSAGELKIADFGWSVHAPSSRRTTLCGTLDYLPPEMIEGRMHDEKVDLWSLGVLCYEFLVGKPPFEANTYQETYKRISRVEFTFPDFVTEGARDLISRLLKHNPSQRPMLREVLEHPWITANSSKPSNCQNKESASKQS

[2] = target: Aurora kinase B (Homo sapiens) (UniProt Q96GD4); settings: at 0.1 µM
Aurora kinase B (Homo sapiens), sequence (Q96GD4 whole entry): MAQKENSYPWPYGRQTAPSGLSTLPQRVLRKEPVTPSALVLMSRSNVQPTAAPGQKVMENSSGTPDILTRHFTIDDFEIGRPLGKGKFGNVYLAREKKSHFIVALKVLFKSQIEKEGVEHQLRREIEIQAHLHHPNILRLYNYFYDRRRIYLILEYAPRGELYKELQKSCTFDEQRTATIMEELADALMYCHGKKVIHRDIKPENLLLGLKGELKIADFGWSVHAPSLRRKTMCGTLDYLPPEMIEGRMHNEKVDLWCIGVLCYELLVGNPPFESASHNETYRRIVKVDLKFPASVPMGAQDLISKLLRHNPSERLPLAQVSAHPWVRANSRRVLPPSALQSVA

[3] = target: Aurora kinase B (Homo sapiens) (UniProt Q96GD4); settings: at 1 µM
[4] = target: T2, Aurora kinase C (Homo sapiens) (UniProt Q9UQB9); settings: at 0.1 µM
T2 sequence (whole entry): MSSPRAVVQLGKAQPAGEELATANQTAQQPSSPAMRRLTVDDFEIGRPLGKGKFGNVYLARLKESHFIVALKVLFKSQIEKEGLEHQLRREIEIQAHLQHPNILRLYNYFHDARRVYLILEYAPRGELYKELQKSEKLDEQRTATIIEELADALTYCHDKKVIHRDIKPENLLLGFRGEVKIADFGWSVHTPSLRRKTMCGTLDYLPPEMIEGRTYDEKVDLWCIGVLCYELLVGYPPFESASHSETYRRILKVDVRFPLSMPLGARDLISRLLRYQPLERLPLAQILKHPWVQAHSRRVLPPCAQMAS

[5] = target: T2, Aurora kinase C (Homo sapiens); settings: at 1 µM
[6] = target: Serine/threonine-protein kinase 10 (Homo sapiens) (UniProt O94804); settings: at 0.1 µM
Serine/threonine-protein kinase 10 (Homo sapiens), sequence (O94804 whole entry, looked up): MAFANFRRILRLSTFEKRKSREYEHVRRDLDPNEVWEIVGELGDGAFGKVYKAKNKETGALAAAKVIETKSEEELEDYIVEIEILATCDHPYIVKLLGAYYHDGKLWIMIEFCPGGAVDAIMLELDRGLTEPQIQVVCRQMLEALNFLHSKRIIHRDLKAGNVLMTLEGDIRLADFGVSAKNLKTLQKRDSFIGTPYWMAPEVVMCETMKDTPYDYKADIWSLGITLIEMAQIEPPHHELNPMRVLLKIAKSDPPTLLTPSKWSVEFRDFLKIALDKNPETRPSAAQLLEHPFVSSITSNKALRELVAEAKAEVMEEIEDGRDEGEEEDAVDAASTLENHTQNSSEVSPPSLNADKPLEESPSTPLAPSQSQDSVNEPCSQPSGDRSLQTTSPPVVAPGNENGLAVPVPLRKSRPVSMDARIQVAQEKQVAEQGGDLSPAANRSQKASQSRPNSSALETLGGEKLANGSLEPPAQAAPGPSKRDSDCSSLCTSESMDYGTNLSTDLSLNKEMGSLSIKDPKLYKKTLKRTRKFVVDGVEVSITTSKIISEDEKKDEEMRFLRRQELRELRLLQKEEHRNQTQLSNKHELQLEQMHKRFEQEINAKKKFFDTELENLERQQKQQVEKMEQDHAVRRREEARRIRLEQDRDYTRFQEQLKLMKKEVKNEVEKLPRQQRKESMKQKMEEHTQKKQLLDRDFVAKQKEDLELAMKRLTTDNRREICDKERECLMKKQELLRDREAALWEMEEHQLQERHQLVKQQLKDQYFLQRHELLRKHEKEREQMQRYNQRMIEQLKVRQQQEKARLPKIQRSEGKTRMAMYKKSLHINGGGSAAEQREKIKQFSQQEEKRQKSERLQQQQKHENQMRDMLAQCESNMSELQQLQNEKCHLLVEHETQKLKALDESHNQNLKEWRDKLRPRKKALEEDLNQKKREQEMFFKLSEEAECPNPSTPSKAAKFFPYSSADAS

[7] = target: Serine/threonine-protein kinase 10 (Homo sapiens) (UniProt O94804); settings: at 1 µM
[8] = target: T3, Mitogen-activated protein kinase kinase kinase kinase 2 (Homo sapiens) (UniProt Q12851); settings: at 0.1 µM
T3 sequence (whole entry): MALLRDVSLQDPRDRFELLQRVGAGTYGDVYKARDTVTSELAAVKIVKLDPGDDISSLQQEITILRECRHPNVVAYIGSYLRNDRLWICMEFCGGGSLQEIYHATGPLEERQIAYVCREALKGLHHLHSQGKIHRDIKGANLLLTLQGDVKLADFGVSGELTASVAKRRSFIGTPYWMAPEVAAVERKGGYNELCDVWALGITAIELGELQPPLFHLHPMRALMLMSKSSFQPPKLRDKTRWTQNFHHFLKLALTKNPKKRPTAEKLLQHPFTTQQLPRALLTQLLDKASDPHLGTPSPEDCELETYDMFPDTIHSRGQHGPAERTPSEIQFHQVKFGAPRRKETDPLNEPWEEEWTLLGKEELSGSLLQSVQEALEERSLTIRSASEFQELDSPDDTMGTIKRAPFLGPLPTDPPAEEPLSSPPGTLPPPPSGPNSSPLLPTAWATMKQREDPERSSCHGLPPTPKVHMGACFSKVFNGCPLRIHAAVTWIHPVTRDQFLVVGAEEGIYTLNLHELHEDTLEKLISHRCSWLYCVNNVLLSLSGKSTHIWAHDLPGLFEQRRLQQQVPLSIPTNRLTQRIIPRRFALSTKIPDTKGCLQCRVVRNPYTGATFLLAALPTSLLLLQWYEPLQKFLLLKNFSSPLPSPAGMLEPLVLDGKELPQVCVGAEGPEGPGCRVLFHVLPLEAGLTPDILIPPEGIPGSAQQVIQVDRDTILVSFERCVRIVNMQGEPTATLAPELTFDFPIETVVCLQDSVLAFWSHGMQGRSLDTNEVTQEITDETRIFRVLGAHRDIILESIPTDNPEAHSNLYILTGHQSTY

[9] = target: T3, Mitogen-activated protein kinase kinase kinase kinase 2 (Homo sapiens); settings: at 1 µM
[10] = target: Mitogen-activated protein kinase kinase kinase kinase 4 (Homo sapiens) (UniProt O95819); settings: at 0.1 µM
Mitogen-activated protein kinase kinase kinase kinase 4 (Homo sapiens), sequence (O95819 2-1239 limits assumed): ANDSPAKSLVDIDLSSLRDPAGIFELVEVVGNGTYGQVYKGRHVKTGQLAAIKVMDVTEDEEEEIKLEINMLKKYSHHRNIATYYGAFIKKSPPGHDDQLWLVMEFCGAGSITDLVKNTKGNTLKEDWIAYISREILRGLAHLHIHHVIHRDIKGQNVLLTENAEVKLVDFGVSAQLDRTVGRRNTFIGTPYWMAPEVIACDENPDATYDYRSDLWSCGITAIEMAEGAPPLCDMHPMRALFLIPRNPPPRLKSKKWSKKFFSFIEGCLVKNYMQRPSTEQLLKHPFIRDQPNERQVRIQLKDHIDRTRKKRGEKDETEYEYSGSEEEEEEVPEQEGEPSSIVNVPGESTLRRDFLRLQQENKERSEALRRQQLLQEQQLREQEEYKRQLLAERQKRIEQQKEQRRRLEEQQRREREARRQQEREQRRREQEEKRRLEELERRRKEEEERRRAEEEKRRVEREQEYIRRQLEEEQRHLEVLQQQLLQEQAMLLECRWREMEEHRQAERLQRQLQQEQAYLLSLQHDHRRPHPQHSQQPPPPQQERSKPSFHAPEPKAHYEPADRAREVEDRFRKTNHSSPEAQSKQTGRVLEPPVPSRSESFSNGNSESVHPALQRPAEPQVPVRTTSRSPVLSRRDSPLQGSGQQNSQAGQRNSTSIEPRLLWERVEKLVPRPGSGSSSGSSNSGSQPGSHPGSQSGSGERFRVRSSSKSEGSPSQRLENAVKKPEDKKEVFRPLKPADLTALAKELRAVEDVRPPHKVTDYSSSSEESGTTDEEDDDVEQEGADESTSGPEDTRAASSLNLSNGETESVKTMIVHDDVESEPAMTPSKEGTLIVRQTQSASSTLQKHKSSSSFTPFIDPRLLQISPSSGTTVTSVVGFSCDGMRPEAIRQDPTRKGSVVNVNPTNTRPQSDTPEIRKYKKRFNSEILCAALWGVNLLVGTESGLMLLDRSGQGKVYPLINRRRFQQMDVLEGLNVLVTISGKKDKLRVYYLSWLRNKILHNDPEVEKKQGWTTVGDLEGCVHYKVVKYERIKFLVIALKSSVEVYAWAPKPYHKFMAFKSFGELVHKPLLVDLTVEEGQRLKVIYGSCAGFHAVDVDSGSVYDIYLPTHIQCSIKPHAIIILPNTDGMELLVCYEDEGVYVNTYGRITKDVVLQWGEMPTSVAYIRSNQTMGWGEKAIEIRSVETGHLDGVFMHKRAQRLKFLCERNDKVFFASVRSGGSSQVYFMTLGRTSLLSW

SMILES	inhibition [1] [%]	inhibition [2]	inhibition [3]	inhibition [4]	inhibition [5]	inhibition [6]	inhibition [7]	inhibition [8]	inhibition [9]	inhibition [10]
CS(=O)(=O)Nc1ccc(-c2ccc3c(NC(=O)C4CC4)n[nH]c3c2)cc1	20.2	4.33%	8.21%	1.71%	23.3%	5.26%	6.56%	1.04%	5.76%	6.29%
COc1ccc2ncn(-c3cc(O[C@H](C)c4ccccc4C(F)(F)F)c(C(N)=O)s3)c2c1	5.59	1.15%	7.77%	-1.97%	-0.3%	35.2%	80.7%	0.64%	4.67%	0.55%
CS(=O)(=O)CCNCc1ccc(-c2ccc3ncnc(Nc4ccc(OCc5cccc(C(F)(F)F)c5)cc4)c3c2)o1	4.78	5.65%	4.87%	1.93%	4.53%	9.88%	11.7%	-0.93%	2.32%	2.66%
OCCCNc1nccc(-c2c(-c3ccc(F)cc3)nn3cc(C(F)(F)F)ccc23)n1	7.6	3.85%	9.08%	0.36%	2.19%	6.36%	8.12%	0.6%	3.51%	5.34%
Cc1cc(O)cc(C)c1/C=C/c1cncc(C(=O)OC(C)(C)C)c1	14.9	3.41%	6.42%	0.94%	-1.91%	5.45%	17.5%	2.5%	7.97%	7.27%
Cn1c(-c2nonc2N)nc2cnccc21	7.19	1.6%	4.18%	1.42%	4.49%	4.28%	7.08%	0.8%	6.6%	6.14%
Nc1ncnc2occ(-c3ccc(NC(=O)Nc4cc(C(F)(F)F)ccc4F)cc3)c12	–	24.4% and 17.3%	69.9% and 55.9%	13.4% and 13.3%	92.5% and 68.8%	25% and 20.8%	69.2% and 63.1%	35.8% and 34.4%	66.3% and 65.5%	7.35% and 0.68%
CNC(=O)c1sc(-n2cnc3cc(OC)c(OC)cc32)cc1OCc1ccccc1C(F)(F)F	4.37	6.28%	16.6%	5.07%	20.8%	10.4%	31.6%	3.26%	7.14%	8.53%
O=C(O[C@H]1CN[C@H](C#Cc2cc3ncnc(Nc4ccc5c(ccn5Cc5cc(F)ccc5F)c4)c3s2)C1)N1CCOCC1	9.24	5.02%	8.88%	1.44%	9.49%	8.09%	7.76%	1.18%	2.82%	5.04%
COc1cc(N2CCN(C(C)C)CC2)ccc1Nc1nc(Nc2cccc(F)c2C(=O)O)c2cc[nH]c2n1	6.46	4.82%	5.02%	0.7%	-0.44%	5.69%	9.11%	0.91%	3.18%	7.43%
CN1CCC(n2cnc(-c3ccc(F)cc3)c2-c2ccnc(NCCO)n2)CC1	9.26	4.23%	4.96%	1.22%	-3.16%	4.56%	8.57%	1.01%	1.59%	7.52%
COc1ccccc1-c1cc(/C=C2\C(=O)Nc3ncc(Br)cc32)cc(Br)c1O	93	12.4%	57.2%	7.31%	87.5%	5.49%	5.99%	0.42%	5.34%	5.7%
CCS(=O)(=O)c1ccc(OC)c(Nc2ncc(-c3cccc(C(C)=O)c3)o2)c1	15.3	3.08%	6.28%	4.6%	-0.45%	6.16%	9.95%	-0.26%	3.22%	3.37%
CN(c1ccc(NC(=O)NCCN2CCOCC2)cc1)c1ccnc(Nc2ccc(CS(C)(=O)=O)cc2)n1	93.9	29.7%	76.9%	43.8%	104%	11.9%	34.2%	0.62%	3.53%	4.19%
NS(=O)(=O)c1ccc(N/N=C2\C(=O)Nc3cccc(CCc4ccncc4)c32)cc1	20.6	3.64%	7.9%	5%	8.21%	-0.95%	0.03%	1.75%	3.46%	4.39%
COC(=O)Nc1nc2cc(Oc3ccc(NC(=O)Nc4ccccc4)cc3)ccc2[nH]1	3.53	11.9%	24.9%	28.9%	42.6%	9.63%	14.7%	1.5%	0.87%	3.39%

Reference: ChEMBL document CHEMBL1961873, “Compounds: GSK PKIS; Assays: Nanosyn kinase panel” (2012)
